# Reference: PubChem BioAssay (NCATS)
# Inconclusive results are not listed. Where a call stands in place of a potency, no number is given. Calls of active or inactive are those of the source. Calls follow the shape of the dose curve; as a rule, active = well fitted inhibition curve with a large enough effect; inconclusive = small, poorly fitted or top-dose-only effect; inactive = flat fitted curve, though single readings scatter.
# How the values were obtained:
# Experiment in all cases: qHTS profiling for inhibitors of Plasmodium falciparum proliferation (AID 504749); also: nearly all actives have a fitted effect of over 60% in size
# [1] = test system: CP217; conditions: P. falciparum in erythrocytes, SYBR Green DNA, 72 h; series mostly up to 28.7 µM
# Procedure, shortened: (§1)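 SYBR Green fluorescence (ex 485 nm, em 535 nm) reports parasite DNA after 72 h compound exposure of infected red cells at 0.3% parasitemia, 2.5% hematocrit; signal normalized to 0.29 uM artemisinin and vehicle wells.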
# [2] = test system: CP238; conditions: P. falciparum in erythrocytes, SYBR Green DNA, 72 h; series mostly up to 28.7 µM
# Procedure, shortened: as §1
# [3] = test system: CP247; conditions: P. falciparum in erythrocytes, SYBR Green DNA, 72 h; series mostly up to 28.7 µM
# Procedure, shortened: as §1
# [4] = test system: CP250; conditions: P. falciparum in erythrocytes, SYBR Green DNA, 72 h; series mostly up to 12.8 µM
# Procedure, shortened: as §1
# [5] = test system: CP252; conditions: P. falciparum in erythrocytes, SYBR Green DNA, 72 h; series mostly up to 12.8 µM
# Procedure, shortened: as §1
# [6] = test system: CP256; conditions: P. falciparum in erythrocytes, SYBR Green DNA, 72 h; series mostly up to 28.7 µM
# Procedure, shortened: as §1
# [7] = test system: CP262; conditions: P. falciparum in erythrocytes, SYBR Green DNA, 72 h; series mostly up to 28.7 µM
# Procedure, shortened: as §1
# [8] = test system: CP268; conditions: P. falciparum in erythrocytes, SYBR Green DNA, 72 h; series mostly up to 28.7 µM
# Procedure, shortened: as §1
# [9] = test system: CP269; conditions: P. falciparum in erythrocytes, SYBR Green DNA, 72 h; series mostly up to 28.7 µM
# Procedure, shortened: as §1
# [10] = test system: CP286; conditions: P. falciparum in erythrocytes, SYBR Green DNA, 72 h; series mostly up to 28.7 µM
# Procedure, shortened: as §1
# [11] = test system: CP291; conditions: P. falciparum in erythrocytes, SYBR Green DNA, 72 h; series mostly up to 28.7 µM
# Procedure, shortened: as §1
# [12] = test system: CP297; conditions: P. falciparum in erythrocytes, SYBR Green DNA, 72 h; series mostly up to 28.7 µM
# Procedure, shortened: as §1
# [13] = test system: CP305; conditions: P. falciparum in erythrocytes, SYBR Green DNA, 72 h; series mostly up to 28.7 µM
# Procedure, shortened: as §1
# [14] = test system: CP315; conditions: P. falciparum in erythrocytes, SYBR Green DNA, 72 h; series mostly up to 28.7 µM
# Procedure, shortened: as §1
# [15] = test system: CP325; conditions: P. falciparum in erythrocytes, SYBR Green DNA, 72 h; series mostly up to 28.7 µM
# Procedure, shortened: as §1
# [16] = test system: CP329; conditions: P. falciparum in erythrocytes, SYBR Green DNA, 72 h; series mostly up to 28.7 µM
# Procedure, shortened: as §1
# [17] = test system: DFO2036; conditions: P. falciparum in erythrocytes, SYBR Green DNA, 72 h; series mostly up to 28.7 µM
# Procedure, shortened: as §1
# [18] = test system: DIV17; conditions: P. falciparum in erythrocytes, SYBR Green DNA, 72 h; series mostly up to 28.7 µM
# Procedure, shortened: as §1
# [19] = test system: DIV30; conditions: P. falciparum in erythrocytes, SYBR Green DNA, 72 h; series mostly up to 28.7 µM
# Procedure, shortened: as §1
# [20] = test system: Dd2; conditions: P. falciparum in erythrocytes, SYBR Green DNA, 72 h; series mostly up to 28.7 µM
# Procedure, shortened: as §1
# [21] = test system: FAB9; conditions: P. falciparum in erythrocytes, SYBR Green DNA, 72 h; series mostly up to 28.7 µM
# Procedure, shortened: as §1
# [22] = test system: HB3; conditions: P. falciparum in erythrocytes, SYBR Green DNA, 72 h; series mostly up to 28.7 µM
# Procedure, shortened: as §1
# [23] = test system: ICS; conditions: P. falciparum in erythrocytes, SYBR Green DNA, 72 h; series mostly up to 28.7 µM
# Procedure, shortened: as §1
# [24] = test system: JCK; conditions: P. falciparum in erythrocytes, SYBR Green DNA, 72 h; series mostly up to 28.7 µM
# Procedure, shortened: as §1
# [25] = test system: N140; conditions: P. falciparum in erythrocytes, SYBR Green DNA, 72 h; series mostly up to 28.7 µM
# Procedure, shortened: as §1
# [26] = test system: P93_24; conditions: P. falciparum in erythrocytes, SYBR Green DNA, 72 h; series mostly up to 28.7 µM
# Procedure, shortened: as §1
# [27] = test system: P94_40; conditions: P. falciparum in erythrocytes, SYBR Green DNA, 72 h; series mostly up to 28.7 µM
# Procedure, shortened: as §1
# [28] = test system: PC15; conditions: P. falciparum in erythrocytes, SYBR Green DNA, 72 h; series mostly up to 28.7 µM
# Procedure, shortened: as §1
# [29] = test system: SC27B; conditions: P. falciparum in erythrocytes, SYBR Green DNA, 72 h; series mostly up to 28.7 µM
# Procedure, shortened: as §1
# [30] = test system: TAB113; conditions: P. falciparum in erythrocytes, SYBR Green DNA, 72 h; series mostly up to 28.7 µM
# Procedure, shortened: as §1
# [31] = test system: W2; conditions: P. falciparum in erythrocytes, SYBR Green DNA, 72 h; series mostly up to 12.8 µM
# Procedure, shortened: as §1
# Potency is read from the fitted curve at half-maximal effect.
structure (smiles),measurement,setting,value
CC(=O)OC1C[C@H](O[C@@H]2C(O)C[C@H](O[C@@H]3C(O)C[C@@H](OC4CC[C@]5(C)C(CCC6C5CC(O)[C@@]5(C)C(C7=CC(=O)OC7)CC[C@@]65O)C4)OC3C)OC2C)O[C@H](C)[C@H]1O[C@H]1OC(CO)C(O)C(O)C1O (stereo partly specified),Potency,[1],inactive
same,Potency,[2],inactive
same,Potency,[3],inactive
same,Potency,[4],inactive
same,Potency,[5],inactive
same,Potency,[6],inactive
same,Potency,[7],inactive
same,Potency,[8],inactive
same,Potency,[9],inactive
same,Potency,[10],inactive
same,Potency,[11],inactive
same,Potency,[12],inactive
same,Potency,[13],inactive
same,Potency,[14],inactive
same,Potency,[15],inactive
same,Potency,[16],inactive
same,Potency,[17],inactive
same,Potency,[18],13.5 µM (active)
same,Potency,[19],inactive
same,Potency,[20],inactive
same,Potency,[21],inactive
same,Potency,[22],12.6 µM (active)
same,Potency,[23],5.62 µM (active)
same,Potency,[24],inactive
same,Potency,[25],inactive
same,Potency,[26],12.6 µM (active)
same,Potency,[27],inactive
same,Potency,[28],5.01 µM (active)
same,Potency,[29],inactive
same,Potency,[30],inactive
same,Potency,[31],13.5 µM (active)
